The values below come from ChEMBL document CHEMBL1961873, “Compounds: GSK PKIS; Assays: Nanosyn kinase panel” (2012).

Assay [1] deals with T1, 3-phosphoinositide-dependent protein kinase 1 (Homo sapiens) (UniProt O15530).
T1 sequence (whole entry): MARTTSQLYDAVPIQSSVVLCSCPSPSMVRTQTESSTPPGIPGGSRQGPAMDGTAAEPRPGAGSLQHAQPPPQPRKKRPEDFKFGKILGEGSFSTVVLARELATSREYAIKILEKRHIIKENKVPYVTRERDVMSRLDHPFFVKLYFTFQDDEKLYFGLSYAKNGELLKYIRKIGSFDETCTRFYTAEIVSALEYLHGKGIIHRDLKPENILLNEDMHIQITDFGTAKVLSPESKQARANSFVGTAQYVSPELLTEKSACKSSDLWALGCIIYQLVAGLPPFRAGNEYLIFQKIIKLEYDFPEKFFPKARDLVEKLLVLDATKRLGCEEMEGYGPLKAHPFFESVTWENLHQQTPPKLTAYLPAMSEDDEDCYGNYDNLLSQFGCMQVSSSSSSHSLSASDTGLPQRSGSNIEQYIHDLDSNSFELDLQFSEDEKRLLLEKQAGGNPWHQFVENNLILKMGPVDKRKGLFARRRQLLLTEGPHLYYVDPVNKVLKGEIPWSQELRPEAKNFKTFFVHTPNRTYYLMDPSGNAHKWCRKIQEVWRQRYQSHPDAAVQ
The following applies: at 0.1 µM.

Assay [2] addresses cAMP-dependent protein kinase catalytic subunit alpha (Homo sapiens) (UniProt P17612). The following applies: at 0.1 µM.
Assay [3] has the same target. The following applies: at 1 µM.
Assay [4] addresses Protein kinase C alpha type (Homo sapiens) (UniProt P17252). The following applies: at 0.1 µM.
Assay [5] shares this target. The following applies: at 1 µM.
In assay [6] the target is Protein kinase C beta type (Homo sapiens) (UniProt P05771). The following applies: at 0.1 µM.
Assay [7] shares this target. The following applies: at 1 µM.
In assay [8] the target is Protein kinase C eta type (Homo sapiens) (UniProt P24723). As to conditions: at 0.1 µM.
Assay [9] has the same target. The following applies: at 1 µM.
The target of assay [10] is Protein kinase C gamma type (Homo sapiens) (UniProt P05129). As to conditions: at 0.1 µM.
For assay [11] the target is unchanged. As to conditions: at 1 µM.
Assay [12] concerns the target T2, Protein kinase C iota type (Homo sapiens) (UniProt P41743).
T2 sequence (whole entry): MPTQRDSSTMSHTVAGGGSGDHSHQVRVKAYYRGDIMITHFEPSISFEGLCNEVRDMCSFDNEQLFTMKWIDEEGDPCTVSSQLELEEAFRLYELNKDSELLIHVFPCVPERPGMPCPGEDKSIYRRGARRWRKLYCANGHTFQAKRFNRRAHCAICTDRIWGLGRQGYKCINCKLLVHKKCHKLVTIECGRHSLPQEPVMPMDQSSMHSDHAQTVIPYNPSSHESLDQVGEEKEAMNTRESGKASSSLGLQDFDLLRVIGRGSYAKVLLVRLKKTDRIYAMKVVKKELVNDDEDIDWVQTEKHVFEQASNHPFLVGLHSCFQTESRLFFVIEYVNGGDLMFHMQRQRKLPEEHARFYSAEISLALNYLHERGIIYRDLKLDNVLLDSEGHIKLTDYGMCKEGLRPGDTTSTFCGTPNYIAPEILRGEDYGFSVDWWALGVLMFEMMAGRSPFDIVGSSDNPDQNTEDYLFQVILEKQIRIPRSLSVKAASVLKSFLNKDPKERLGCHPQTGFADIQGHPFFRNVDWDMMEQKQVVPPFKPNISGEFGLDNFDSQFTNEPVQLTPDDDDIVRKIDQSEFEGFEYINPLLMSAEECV
The following applies: at 0.1 µM.

The target in assay [13] is T2, Protein kinase C iota type (Homo sapiens). The following applies: at 1 µM.
In assay [14] the target is Protein kinase C theta type (Homo sapiens) (UniProt Q04759). The following applies: at 0.1 µM.
The target is the same in assay [15]. The following applies: at 1 µM.
In assay [16] the target is Protein kinase C beta type (Homo sapiens) (UniProt P05771). The following applies: at 0.1 µM. This is another data set of the same source.
For assay [17] the target is unchanged. The following applies: at 1 µM. The source holds these as a separate data set.
The target in assay [18] is T3, Serine/threonine-protein kinase D1 (Homo sapiens) (UniProt Q15139).
T3 sequence (whole entry): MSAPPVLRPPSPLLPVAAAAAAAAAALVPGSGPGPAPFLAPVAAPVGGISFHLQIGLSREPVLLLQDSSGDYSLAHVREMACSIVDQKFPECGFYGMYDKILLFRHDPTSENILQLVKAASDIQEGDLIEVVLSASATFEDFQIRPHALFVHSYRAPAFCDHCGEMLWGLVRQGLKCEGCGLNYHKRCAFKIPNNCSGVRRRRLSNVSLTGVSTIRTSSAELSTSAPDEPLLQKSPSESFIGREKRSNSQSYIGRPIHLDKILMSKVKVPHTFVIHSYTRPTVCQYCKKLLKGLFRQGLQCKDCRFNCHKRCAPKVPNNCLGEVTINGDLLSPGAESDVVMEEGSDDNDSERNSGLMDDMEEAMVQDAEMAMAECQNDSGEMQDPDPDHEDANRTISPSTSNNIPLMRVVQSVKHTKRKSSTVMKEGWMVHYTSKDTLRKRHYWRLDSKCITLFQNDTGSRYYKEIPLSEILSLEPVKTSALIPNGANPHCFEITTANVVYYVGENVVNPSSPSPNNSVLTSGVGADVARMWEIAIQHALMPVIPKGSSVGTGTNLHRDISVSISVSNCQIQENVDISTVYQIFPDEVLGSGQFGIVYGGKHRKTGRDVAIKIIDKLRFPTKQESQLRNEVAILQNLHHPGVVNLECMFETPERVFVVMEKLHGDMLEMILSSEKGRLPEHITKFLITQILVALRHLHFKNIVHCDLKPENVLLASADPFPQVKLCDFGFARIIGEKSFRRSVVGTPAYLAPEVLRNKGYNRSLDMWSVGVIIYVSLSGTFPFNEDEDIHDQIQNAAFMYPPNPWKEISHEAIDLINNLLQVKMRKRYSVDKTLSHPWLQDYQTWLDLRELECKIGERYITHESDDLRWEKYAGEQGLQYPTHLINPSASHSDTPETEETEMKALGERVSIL
As to conditions: at 0.1 µM.

Assay [19] addresses T3, Serine/threonine-protein kinase D1 (Homo sapiens). As to conditions: at 1 µM.
Assay [20] has as its target T4, Serine/threonine-protein kinase D2 (Homo sapiens) (UniProt Q9BZL6).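 Note: reported percent inhibition values are means, part of the GSK PKIS kinase panel screen.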
T4 sequence (whole entry): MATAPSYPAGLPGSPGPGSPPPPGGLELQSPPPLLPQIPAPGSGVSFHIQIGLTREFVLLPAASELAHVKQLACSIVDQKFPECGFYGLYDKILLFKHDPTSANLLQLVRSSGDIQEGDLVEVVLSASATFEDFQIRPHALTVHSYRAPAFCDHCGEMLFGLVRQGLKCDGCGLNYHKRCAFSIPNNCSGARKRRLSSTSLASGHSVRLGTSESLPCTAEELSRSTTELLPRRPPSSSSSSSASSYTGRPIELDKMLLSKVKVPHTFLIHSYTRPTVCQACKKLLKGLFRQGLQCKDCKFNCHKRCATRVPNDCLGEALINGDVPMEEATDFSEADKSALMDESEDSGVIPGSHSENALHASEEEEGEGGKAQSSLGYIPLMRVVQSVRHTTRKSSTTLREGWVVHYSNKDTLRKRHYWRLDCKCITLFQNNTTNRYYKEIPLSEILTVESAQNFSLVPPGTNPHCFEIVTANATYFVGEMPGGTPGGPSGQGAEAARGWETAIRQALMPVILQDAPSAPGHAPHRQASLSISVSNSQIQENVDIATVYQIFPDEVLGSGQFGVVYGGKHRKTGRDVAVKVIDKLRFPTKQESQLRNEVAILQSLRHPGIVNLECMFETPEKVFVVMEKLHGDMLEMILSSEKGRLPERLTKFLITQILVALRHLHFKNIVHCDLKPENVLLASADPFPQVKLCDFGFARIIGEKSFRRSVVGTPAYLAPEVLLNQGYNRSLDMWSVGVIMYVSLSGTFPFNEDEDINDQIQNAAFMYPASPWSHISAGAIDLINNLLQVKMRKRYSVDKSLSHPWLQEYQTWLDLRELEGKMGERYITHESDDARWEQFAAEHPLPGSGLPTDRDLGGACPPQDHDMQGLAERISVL
The following applies: at 0.1 µM.

Chain of Protein kinase C beta type (Homo sapiens) (P05771 2-671 limits assumed): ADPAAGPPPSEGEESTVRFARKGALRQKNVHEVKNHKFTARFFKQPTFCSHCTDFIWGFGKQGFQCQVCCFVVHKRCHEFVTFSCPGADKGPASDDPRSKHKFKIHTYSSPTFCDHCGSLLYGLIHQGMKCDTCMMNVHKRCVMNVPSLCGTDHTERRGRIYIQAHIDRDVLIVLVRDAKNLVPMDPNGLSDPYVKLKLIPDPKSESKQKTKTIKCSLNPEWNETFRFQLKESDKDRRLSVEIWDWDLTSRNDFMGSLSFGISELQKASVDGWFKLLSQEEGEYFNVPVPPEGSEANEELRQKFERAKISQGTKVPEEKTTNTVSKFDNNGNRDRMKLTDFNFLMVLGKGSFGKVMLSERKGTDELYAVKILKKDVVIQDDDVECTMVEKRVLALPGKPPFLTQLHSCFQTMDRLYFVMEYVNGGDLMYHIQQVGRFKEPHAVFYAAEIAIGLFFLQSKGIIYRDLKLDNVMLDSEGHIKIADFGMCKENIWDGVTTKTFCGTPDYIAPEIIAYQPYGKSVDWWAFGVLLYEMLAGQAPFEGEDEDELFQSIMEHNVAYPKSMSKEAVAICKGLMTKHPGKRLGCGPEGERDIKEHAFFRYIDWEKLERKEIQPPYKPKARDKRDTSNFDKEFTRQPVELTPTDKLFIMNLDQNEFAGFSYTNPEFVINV
Chain of Protein kinase C eta type (Homo sapiens) (P24723 whole entry): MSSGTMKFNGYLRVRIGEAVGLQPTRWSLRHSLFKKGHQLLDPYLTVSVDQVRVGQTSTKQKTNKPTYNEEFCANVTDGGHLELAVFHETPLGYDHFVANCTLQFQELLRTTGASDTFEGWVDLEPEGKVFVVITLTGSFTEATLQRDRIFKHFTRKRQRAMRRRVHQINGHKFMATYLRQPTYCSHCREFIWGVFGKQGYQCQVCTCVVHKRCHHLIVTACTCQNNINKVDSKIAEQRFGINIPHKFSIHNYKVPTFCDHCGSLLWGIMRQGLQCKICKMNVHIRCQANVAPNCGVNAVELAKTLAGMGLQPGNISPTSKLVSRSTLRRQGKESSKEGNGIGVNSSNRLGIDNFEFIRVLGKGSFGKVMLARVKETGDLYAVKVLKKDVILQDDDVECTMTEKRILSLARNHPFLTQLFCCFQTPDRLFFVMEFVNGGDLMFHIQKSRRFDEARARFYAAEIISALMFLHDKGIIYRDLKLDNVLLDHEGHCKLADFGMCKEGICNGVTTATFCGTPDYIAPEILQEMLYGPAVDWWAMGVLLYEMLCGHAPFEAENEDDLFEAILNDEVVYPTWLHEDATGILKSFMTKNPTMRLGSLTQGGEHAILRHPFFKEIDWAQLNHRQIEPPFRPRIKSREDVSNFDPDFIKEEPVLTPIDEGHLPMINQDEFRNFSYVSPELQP
Chain of Protein kinase C theta type (Homo sapiens) (Q04759 whole entry, looked up): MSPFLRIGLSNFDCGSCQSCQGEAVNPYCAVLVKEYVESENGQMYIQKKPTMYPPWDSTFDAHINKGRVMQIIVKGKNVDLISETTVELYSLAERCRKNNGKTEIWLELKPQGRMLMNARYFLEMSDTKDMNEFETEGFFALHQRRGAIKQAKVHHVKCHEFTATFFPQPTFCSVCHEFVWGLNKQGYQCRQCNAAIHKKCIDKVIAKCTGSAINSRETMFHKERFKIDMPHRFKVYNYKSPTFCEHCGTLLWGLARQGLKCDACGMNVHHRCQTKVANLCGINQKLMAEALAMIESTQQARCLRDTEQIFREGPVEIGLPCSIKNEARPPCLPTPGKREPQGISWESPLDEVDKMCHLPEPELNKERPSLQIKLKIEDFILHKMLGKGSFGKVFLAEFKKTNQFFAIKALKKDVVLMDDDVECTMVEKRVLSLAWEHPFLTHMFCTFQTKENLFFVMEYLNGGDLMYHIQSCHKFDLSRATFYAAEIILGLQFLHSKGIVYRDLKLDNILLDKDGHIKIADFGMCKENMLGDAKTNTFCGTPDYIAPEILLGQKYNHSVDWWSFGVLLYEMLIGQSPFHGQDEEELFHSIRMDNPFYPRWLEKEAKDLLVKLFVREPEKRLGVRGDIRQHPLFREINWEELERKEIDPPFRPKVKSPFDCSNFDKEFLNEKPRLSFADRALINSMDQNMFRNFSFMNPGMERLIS

Regarding `ON=C1CCc2cc(-c3nc(C4CCNCC4)[nH]c3-c3ccncc3)ccc21`, the inhibition (as a rule, the drop in the measured response relative to a control, in per cent) in assay [1] was -0.07%; in assay [2] it was 1.54%; in [3], 18.8%; in assay [4], 1.13%; in [5], 2.47%; in assay [6] it was -0.12%. Further, the inhibition in assay [7] was 11.1%; in [8] it was -0.55%; in assay [9], 2.63%; in assay [10], -1.91%; in assay [11], -1.84%; in [12], -0.01%. The inhibition in assay [13] is 4.71%; in [14], -0.55%; in [15], 1.23%; in assay [16], 0.45%; in assay [17] it was 7.96%; in assay [18], 0.36%. In addition, the inhibition was determined as 5.6% in assay [19] and 1.54% in [20].
`C[C@@H](Oc1cc(-n2cnc3ccc(OC[C@@H](O)CO)cc32)sc1C(N)=O)c1ccccc1Cl`: the inhibition in assay [1] is 0.22%; in assay [2], -0.26%; in assay [3], -0.61%; in [4] it was -0.25%; in assay [5] it was 3.02%; in assay [6], -0.38%. The inhibition in assay [7] was 1.7%; in assay [8], 0.53%; in assay [9], 0.23%; in assay [10], -1.57%; in assay [11], -0.26%; in [12] it was -0.24%. The inhibition in [13] is 1.09%; in assay [14], -0.9%; in assay [15] it was 0.85%; in assay [16], -1.05%; in assay [17], 2.03%; in assay [18] it was -1.17%. In addition, the values for the inhibition in assay [19] and in assay [20] were 0.36% and 0.81%, respectively.
With `O=C1Nc2ccc(-c3cccnc3)cc2C1=Cc1cc(Br)c(O)c(Br)c1`, the inhibition turned out to be 3.18% in assay [1]; 1.62% in assay [2]; 1.19% in [3]; 1.72% in assay [4]; 2.45% in [5]; 0.24% in assay [6]. Also, the inhibition in assay [7] is -1.03%; in [8], 3.09%; in assay [9] it was 0.7%; in assay [10], 4.09%; in assay [11], 6.29%; in assay [12], 1.6%. The inhibition in assay [13] amounted to 3.35%; in assay [14], 1.77%; in assay [15] it was 2.57%; in [16], 0.86%; in assay [17] it was 1.44%; in assay [18], 2.94%. Also, the results for the inhibition in assay [19] and in [20] were 4.25% and 3.88%, respectively.
In the case of `Cc1ccc(O)cc1Nc1ccnc2ccc(S(C)(=O)=O)cc12`, the inhibition turned out to be 1.13% in assay [1]; 3.25% in assay [2]; 11.9% in assay [3]; 1.78% in [4]; 11.2% in assay [5]; 1.93% in assay [6]. The inhibition in assay [7] came to 4.87%; in assay [8], 2.56%; in assay [9], 6.46%; in assay [10], 0.83%; in assay [11] it was 4.87%; in [12], 3.04%. Also, the inhibition in [13] came to 1.3%; in [14] it was 3.39%; in [15], 7.6%; in assay [16] it was 2.21%; in [17], 4.59%; in assay [18], 5.19%. In addition, the inhibition in assay [19] was determined as 24.7%; in assay [20], 7.07%.
As to `COc1cc(/C=N/Nc2ncnc3c2cnn3C(C)C)ccc1O`, the inhibition was 5.59% in assay [1]; 1.05% in assay [2]; 3.87% in assay [3]; 0.6% in [4]; 2.74% in [5]; 0.72% in assay [6]. Further, the inhibition is 3.01% in assay [7]; 0.82% in [8]; 3.21% in [9]; -1.82% in [10]; 5.96% in [11]; 1.94% in assay [12]. The inhibition in [13] stood at 1.52%; in [14] it was 1.33%; in [15] it was 4.03%; in assay [16], 1.47%; in [17], 4.67%; in assay [18] it was 1.79%. Besides, the inhibition in assay [19] stood at 1.16%; in assay [20], 1.45%.
For the molecule `NS(=O)(=O)c1ccc(Nc2cc(-c3cccc(O)c3)n[nH]2)cc1`, the inhibition is 1.78% in assay [1]; 3% in assay [2]; 2.6% in assay [3]; 1.01% in assay [4]; 1.85% in assay [5]; -3.34% in assay [6]. Further, the inhibition in [7] is 1.78%; in assay [8], 3.19%; in assay [9], 2.17%; in assay [10] it was 2.3%; in assay [11], 5.97%; in assay [12], 2.37%. Also, the inhibition in assay [13] was found to be 3.83%; in assay [14] it was 3.09%; in assay [15] it was 3.2%; in assay [16] it was 1.35%; in assay [17], 3.75%; in [18], 4.8%. Also, the inhibition was determined as 11.4% in [19] and 5.45% in [20].
